Results on 51 compounds are retold here after PubChem BioAssay AID488794 (Sanford-Burnham Center for Chemical Genomics, 2010).

In all, about 1,000 compounds went through this assay and about 550 (55%) were called active. Rule as the data show it: active = inhibition above about 50%; inactive = the rest. The set was probably picked from earlier hits. These entries were drawn from the full list.

The test can be described thus: NALP3 inhibitors in yeast, repeat test, confirmation, luminescence, single concentration, retest (AID 488794). As to conditions: yeast expressing human NALP3, luminescence read-out; at 10 µM; hits give high values.
Take `Cc1cccc(NC(=S)NC(=O)c2ccc(Br)o2)c1`: the inhibition was 65.7% (active). In the case of `Fc1ccccc1-c1cc2cc3c(cc2cn1)OCO3`, the inhibition is 39% (inactive). Consider `O=C(Nc1ccc(Oc2ccccc2)cc1)c1ccco1`, for which the inhibition is 35.9% (inactive).

On to `Oc1c(Cl)cc(Cl)c(Cl)c1Cc1c(O)c(Cl)cc(Cl)c1Cl`, for which the inhibition was 98.5% (active). As for `Cc1cc(C(=O)COc2ccc(Br)cc2F)c(C)n1C1CC1`, the figure is 49.4% (inactive); as for `CC(C)Sc1ncnc2c1cnn2-c1ccccc1`, 46.2% (inactive).

In the case of `Cc1ccc(-c2nn(C(C)(C)C)c3ncnc(N)c23)cc1`, the inhibition is 63.2% (active). Turning to `CC(=NCc1ccc2c(c1)OCO2)C1=C(O)c2ccccc2C1=O`, the inhibition is 63.9% (active). Under `CCCN(CC1CC1)C(=S)NC(=O)c1ccccc1Br` stands 38.8% (inactive). `O=C(CSc1ncnc2c1oc1ccccc12)NC1CCCC1`: the inhibition is 25.1% (inactive). With `O=[N+]([O-])c1c(NCCO)cc(Sc2nc3ccccc3s2)c2nonc12`, the inhibition was 48% (inactive).

Consider `COc1cc(N2C(=O)CSC2=S)cc(OC)c1OC`, for which the inhibition was 35.6% (inactive). Take `O=[N+]([O-])/C=C/c1ccc2c(ccn2Cc2ccccc2)c1`: the inhibition is 96.3% (active). For the compound `Nc1c(-c2cccc(Cl)c2)cnn1-c1cccc([N+](=O)[O-])c1`, the inhibition is 52.1% (active). As for `O=C(COc1ccccc1F)Nc1nc(-c2ccccn2)cs1`, the inhibition is 37.1% (inactive). As to `Cc1cc(C)c(/C=C2\C(=O)Nc3ccccc32)[nH]1`, the inhibition was 36.6% (inactive). Consider `Cn1c(=O)c(C(=O)Nc2ncccn2)c(O)c2ccccc21`, for which the inhibition was 60.2% (active). Turning to `Cc1ccc(OCc2nc3ccccc3n2C)cc1`, the inhibition was 57.2% (active). Turning to `C[C@@H]1C[C@@H]2O[C@H]2/C=C\C=C\C(=O)Cc2c(Cl)c(O)cc(O)c2C(=O)O1`, the inhibition is 66.2% (active).

`O=C1CSC(=S)N1c1ccc(O)cc1`: the inhibition is 59.4% (active). Turning to `CC(C)n1c(COc2ccccc2)nc2ccccc21`, the inhibition is 47.7% (inactive). Regarding `O=[N+]([O-])c1cccc(/C=N/Nc2ncc(Br)cn2)c1`, the inhibition was 33.4% (inactive). `O=C(Oc1c(-c2ccco2)oc2ccccc2c1=O)c1cccnc1`: the inhibition is 68.5% (active). For `Cc1ccc2cccc(S(=O)(=O)N3CCN(c4ccccc4F)CC3)c2n1`, the inhibition was 47.8% (inactive).

As for `Oc1ccc(Br)cc1/C=N/Nc1ccccn1`, the inhibition was 43.2% (inactive). As for `O=C(CC(O)(C(F)(F)F)C(F)(F)F)Nc1ccc(Cl)c(Cl)c1`, the inhibition was 99.8% (active). For the compound `CCc1cc(C(=O)Nc2nnc(C3CC3)s2)sc1C`, the inhibition is 40.9% (inactive). With `Cc1c(C(=O)N2CCCc3ccccc32)oc2ccccc12`, the inhibition is 47.9% (inactive). For `Cn1c(=NC(=O)c2ccco2)sc2cccc(F)c21`, the inhibition was 34.1% (inactive). As to `CN=C1C=C/C(=N/N=c2\ccn(O)cc2C)C=C1C`, the inhibition was 57.2% (active). With `COc1ccccc1C(=O)Nc1ccc(NC(=O)c2ccco2)c(C)c1`, the inhibition was 32.3% (inactive). As to `Cc1cc(C)nc(NC(=O)Nc2ccccc2C(F)(F)F)n1`, the inhibition is 34.8% (inactive). For `Cc1ccc(O)c(NC(=O)c2cc(-c3ccco3)on2)c1`, the inhibition was 63.7% (active).

On to `Cc1ccc(OCc2nc(C#N)c(N3CCCC3)o2)cc1`, for which the inhibition was 53.5% (active). As for `O=C(NCc1ccc2c(c1)OCO2)c1c(O)nc2sccn2c1=O`, the figure is 38.4% (inactive); as for `Cc1ccnc(Nc2nc3ccccc3s2)n1`, 27.6% (inactive); as for `CC(=O)[C@@]12O[C@@H]1C[C@H]1[C@@H]3CC[C@H]4C[C@@H](O)CC[C@]4(C)[C@H]3CC[C@@]12C`, 38.2% (inactive). Consider `Cc1ccc(CSc2nsc(C)c2C#N)cc1`, for which the inhibition is 48.2% (inactive). With `O=C(Nc1ccccc1Cl)/C(Cl)=C(\Cl)S(=O)c1ccccc1` (stereo unspecified), the inhibition was 74.7% (active). In the case of `CN(C)c1ccnc2sc(C(=O)c3ccccc3)c(N)c12`, the inhibition was 53.6% (active). `CCSc1nc2sc3c(c2c(=O)n1-c1ccc(C)cc1)CCN(C)C3`: the inhibition was 44.3% (inactive).

On to `CC1(C)CCSC(/C=C/c2ccccc2)=N1`, for which the inhibition is 79.8% (active). For `O=C(Nc1ccc2oc(-c3ccccc3F)nc2c1)c1ccco1`, the inhibition was 71.3% (active). Turning to `CCOC(=O)c1c(C)[nH]c(C(=O)COc2ccc3c(c2)OCO3)c1C`, the inhibition was 54.5% (active). Take `COc1ccccc1OCc1nc2ccccc2s1`: the inhibition is 43.2% (inactive). In the case of `CC(C)C(=O)N1CCN(CCN=CC2=C(O)CC(c3ccco3)CC2=O)CC1` (stereo unspecified), the inhibition is 62.1% (active).

As for `CCN(CC)c1ccc(/C=N/Nc2nc(C)cc(C)n2)c(O)c1`, the inhibition is 63% (active).

For the compound `O=C(CSc1ccc(-c2ccc(-n3cccn3)cc2)nn1)Nc1ccc([N+](=O)[O-])cc1`, the inhibition is 18.1% (inactive). Under `CCCNc1ncnc2sc(C)c(C)c12` stands 36.4% (inactive). As for `CCc1noc(C)c1C(=O)Nc1nc2ccc(OC)cc2s1`, the figure is 55.5% (active). As to `N#Cc1nc(Cc2ccccc2)oc1NCCc1ccccc1`, the inhibition is 36.6% (inactive).
